Here are results for 5 compounds from PubChem BioAssay.

A word on the inhibition: it is the relative decrease from the control value, in per cent.

Test [1] can be described thus: yeast TOR pathway RPL19A-GFP modulators, primary screen, cell-based, S. cerevisiae, multiplex flow cytometry (AID 1862; in the data active = percent of DMSO control GFP below about 86%;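 note: lower values mimic rapamycin by blocking the RPL19A rise seen in DMSO cells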). To be noted: S. cerevisiae RPL19A-GFP strain, flow cytometry fluorescence, 3 h; at 10 µM; stronger effect = lower value. (A flow cytometer gives signals particle by particle.)
Test [2] can be described thus: modulators of MEP2-GFP levels in yeast, primary screen, S. cerevisiae, multiplex flow cytometry (AID 1867;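 active = GFP response, as percent of the DMSO control, above the screen-wide mean plus 3 SD, about 139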;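 note: median GFP channel fluorescence of barcode-gated MEP2-GFP cells measured by flow cytometry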). To be noted: S. cerevisiae MEP2-GFP strain, 3 h, at 10 µM, stronger effect = higher value, 100% means same as DMSO wells.
A short description of test [3]: modulators of CIT2-GFP expression in yeast, primary screen, S. cerevisiae, GFP fusion, multiplex flow cytometry (AID 1870;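 active = percent response above a set limit, the screen-wide mean plus 3 SD, cut at about 130% in these data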;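 note: barcoded CIT2-GFP strain pooled with four other GFP strains with rapamycin as positive control; median GFP fluorescence per well over plate mean of DMSO wells so 100% = DMSO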). To be noted: 3 h, at 10 µM, stronger effect = higher value.
Test [4] can be described thus: modulators of LAP4-GFP expression in yeast, primary screen, S. cerevisiae, multiplex flow cytometry (AID 1873;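 active = GFP signal, as percent of the solvent control, above the screen mean plus 3 SD, about 149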). To be noted: 3 h, at 10 µM, stronger effect = higher value.
Test [5] in a line: modulators of AGP1-GFP expression in yeast TOR pathway, primary screen, cell-based, multiplex flow cytometry, S. cerevisiae (AID 1887;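 active = GFP signal above the screen-wide mean plus 3 SD, that is over about 124.5% of the solvent control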;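 note: AGP1-GFP fusion strain of S. cerevisiae within a five-strain barcoded multiplex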). To be noted: 3 h, at 10 µM, stronger effect = higher value.
Test [6] can be described thus: inhibitors of CD8+ T cell-vesicle binding, pilot screen, LFA-1/ICAM-1 modulator project, MLPCN validation set, flow cytometry (AID 2523;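 active = response below a set limit, under 55% cells CD8-positive and vesicle-bound, and CD8 cells' 90th-percentile brightness under 279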;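 for vesicle binding response: mean PE anti-B7-1 fluorescence of CD8+ cells relative to row control; 100% = QL9-loaded vesicles with DMSO vehicle in the same plate row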). To be noted: 2C mouse CD8+ T cells, at 7 µM, stronger effect = lower value; double positive events: measured here: CD8+/vesicle+ event percentage.
The target of test [7] is Integrin beta-1 (Homo sapiens) + Integrin alpha-4 (Homo sapiens) (UniProt P13612+P05556). The test is described as follows: inhibition of HUTS-21 binding to VLA-4, pilot screen, VLA-4 allosteric modulator project, U937 cells, HUTS-21 mAb, flow cytometry, validation set (AID 2674;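 active = inhibition above 50%, about 3 SD of the validation set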;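 note: antibody binding induced by the VLA-4 ligand LDV present at three times its Kd; 0% = LDV ligand with antibody and no compound and 100% = antibody without LDV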). To be noted: HUTS-21 LIBS mAb binding, at 6.7 µM, stronger effect = higher value, binding induced by LDV ligand.
Integrin beta-1 (Homo sapiens) + Integrin alpha-4 (Homo sapiens), sequence (P05556 whole entry, looked up): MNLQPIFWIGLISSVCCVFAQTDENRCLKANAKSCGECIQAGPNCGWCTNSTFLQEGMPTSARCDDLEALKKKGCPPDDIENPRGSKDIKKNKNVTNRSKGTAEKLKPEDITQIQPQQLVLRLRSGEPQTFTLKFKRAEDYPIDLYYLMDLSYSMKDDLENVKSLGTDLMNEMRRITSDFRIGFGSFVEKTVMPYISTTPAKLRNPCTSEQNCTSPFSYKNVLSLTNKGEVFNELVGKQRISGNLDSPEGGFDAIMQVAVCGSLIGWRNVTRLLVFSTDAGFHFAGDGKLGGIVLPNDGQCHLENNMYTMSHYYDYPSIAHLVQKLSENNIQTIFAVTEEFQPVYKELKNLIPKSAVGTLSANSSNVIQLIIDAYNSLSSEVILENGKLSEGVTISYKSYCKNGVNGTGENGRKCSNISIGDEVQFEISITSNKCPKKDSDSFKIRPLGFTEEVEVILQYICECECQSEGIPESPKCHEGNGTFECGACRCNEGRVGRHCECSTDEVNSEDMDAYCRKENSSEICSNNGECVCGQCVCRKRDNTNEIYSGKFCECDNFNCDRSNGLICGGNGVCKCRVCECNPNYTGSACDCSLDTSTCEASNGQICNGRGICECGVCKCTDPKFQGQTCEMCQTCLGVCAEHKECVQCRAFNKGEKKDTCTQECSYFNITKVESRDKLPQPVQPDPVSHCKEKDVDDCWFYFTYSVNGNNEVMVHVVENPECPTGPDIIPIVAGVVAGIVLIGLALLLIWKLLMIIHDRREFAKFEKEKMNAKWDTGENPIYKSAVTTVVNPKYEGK
Integrin beta-1 (Homo sapiens) + Integrin alpha-4 (Homo sapiens), sequence (P13612 whole entry, looked up): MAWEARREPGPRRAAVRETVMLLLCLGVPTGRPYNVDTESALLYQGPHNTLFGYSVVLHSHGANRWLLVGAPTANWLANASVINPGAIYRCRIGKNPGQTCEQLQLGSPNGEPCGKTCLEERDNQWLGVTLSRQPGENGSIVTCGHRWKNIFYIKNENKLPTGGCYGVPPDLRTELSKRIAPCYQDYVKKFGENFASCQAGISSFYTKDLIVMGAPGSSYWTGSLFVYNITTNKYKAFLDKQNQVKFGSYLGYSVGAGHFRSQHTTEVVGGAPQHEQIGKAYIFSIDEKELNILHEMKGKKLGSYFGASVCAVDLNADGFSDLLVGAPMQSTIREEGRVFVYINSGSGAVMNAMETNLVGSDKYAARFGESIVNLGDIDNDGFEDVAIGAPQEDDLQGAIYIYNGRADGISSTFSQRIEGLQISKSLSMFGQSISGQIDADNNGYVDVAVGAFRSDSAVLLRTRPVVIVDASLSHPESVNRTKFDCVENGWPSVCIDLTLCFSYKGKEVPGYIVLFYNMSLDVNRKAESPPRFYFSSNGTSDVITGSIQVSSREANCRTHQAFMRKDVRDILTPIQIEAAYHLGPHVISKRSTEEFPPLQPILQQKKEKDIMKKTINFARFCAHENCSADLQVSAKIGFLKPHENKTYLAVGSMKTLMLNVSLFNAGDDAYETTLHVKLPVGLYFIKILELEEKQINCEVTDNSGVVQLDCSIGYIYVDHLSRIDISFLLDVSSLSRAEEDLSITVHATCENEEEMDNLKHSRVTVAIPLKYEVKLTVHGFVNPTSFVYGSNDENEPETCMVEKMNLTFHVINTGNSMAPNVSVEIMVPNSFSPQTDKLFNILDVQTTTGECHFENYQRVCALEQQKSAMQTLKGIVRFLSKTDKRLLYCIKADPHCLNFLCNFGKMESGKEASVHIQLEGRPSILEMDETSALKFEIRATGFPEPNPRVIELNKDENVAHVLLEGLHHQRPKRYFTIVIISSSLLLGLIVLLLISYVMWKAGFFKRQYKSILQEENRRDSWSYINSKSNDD

Test [8] is described as follows: superoxide lowering in aged yeast cells, pilot screen, validation compound set (AID 2706;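 active = superoxide response below 65% of plate, a cut near 3 SD across the whole screen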;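 note: yeast exposed to compound for one week at 30 degrees C before staining; 100% = mean of all compound wells on the same plate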). To be noted: S. cerevisiae aging, superoxide DHE fluorescence; at 10 µM; stronger effect = lower value.
Test [9] concerns the target Beta-adrenergic receptor kinase 1 (Homo sapiens) (UniProt P25098). Put plainly: GRK2 binders displacing RNA aptamer, biochemical, validation, human GRK2, bead flow cytometry (AID 488806;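 active = aptamer binding inhibition above 30%, about 3 SD of noise from non-fluorescent compounds; inactive = inhibition at or below 30%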). To be noted: bead-bound GRK2, FAM-aptamer displacement, at 10 µM, stronger effect = higher value.
Test [10] concerns the target Beta-2 adrenergic receptor (Homo sapiens) (UniProt P07550). The test is described as follows: beta2AR agonists driving receptor internalization, pilot screen, cell-based, FAP fluorogen, flow cytometry, validation set (AID 504459;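 active = percent response above 42, roughly 3 SD of non-fluorescent test compounds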;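 note: agonist-driven loss of surface beta2AR via internalization measured by FAP dye flow cytometry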). To be noted: Am2.2-beta2AR cells, FAP surface receptor flow cytometry; at 10 µM; stronger effect = higher value.
Test [11] concerns the target AP-2 complex subunit beta (Homo sapiens) (UniProt P63010). The test is described as follows: inhibitors of arrestin peptide binding to AP2, pilot screen, biochemical, validation set, GST-AP2 beads, flow cytometry (AID 504541).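 Note: AP2 carries R879A mutation and is captured from E. coli lysate; bead-bound FITC arrestin peptide fluorescence measuring arrestin peptide binding to AP2; 0% = DMSO wells and 100% = excess unlabeled arrestin peptide control.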 To be noted: FITC arrestin peptide, at 10 µM, stronger effect = higher value, AP2 beta2 appendage fragment, R879A mutant.
The nature of test [12]: yeast V-ATPase proton transport modulators, S. cerevisiae, pHLuorin, HTS validation (AID 504600; in the data active = response above about 15%;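 note: plate controls were DMSO for no effect and reference compound for full effect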). To be noted: S. cerevisiae pHLuorin cytosolic pH, at 10 µM, stronger effect = higher value.
Test [13] relates to anti-desmoglein-3 scFv antibody binding to human DSG3. The test is described as follows: inhibitors of anti-DSG3 scFv binding to DSG3, pilot screen, biochemical, validation compound set, bead-based, flow cytometry (AID 588368;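 active = binding below the plate cutoff, the plate median minus 3 SD, with a reading above zero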;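 note: signal is the median channel fluorescence of bead-bound GFP antibody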). To be noted: Protein G beads, DSG3-Fc, scFv-GFP binding, at 10 µM, stronger effect = lower value.
A short description of test [14]: inhibitors of fungal efflux pumps CDR1, CDR2, MDR1, pilot screen, validation compound set, multiplex, phenotypic (AID 588506;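 active = efflux inhibition above 0.42, the validation set average plus 4 SD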;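 note: Nile Red retained in cells so higher fluorescence means more efflux inhibition; 0 = negative control wells and 1 = enniatin B 25 µM full block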). To be noted: S. cerevisiae pump-expressing triplex, Nile Red efflux flow cytometry; at 10 µM; stronger effect = higher value; the pumps come from Candida albicans.
For test [15], the target named is ATP-binding cassette sub-family B member 6 (Homo sapiens) (UniProt Q9NP58). Put plainly: ABCB6 transporter inhibitors, pilot screen, K562-ABCB6 cells, flow cytometry, validation set (AID 588550;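 active = inhibition above the screen-wide mean plus 3 SD, about 51%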;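 note: 0% = DMSO wells and 100% = benzethonium chloride 70 µM positive control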). To be noted: K562-ABCB6 porphyrin accumulation, 1 h, at 10 µM, stronger effect = higher value.
ATP-binding cassette sub-family B member 6 (Homo sapiens), sequence (Q9NP58 whole entry, looked up): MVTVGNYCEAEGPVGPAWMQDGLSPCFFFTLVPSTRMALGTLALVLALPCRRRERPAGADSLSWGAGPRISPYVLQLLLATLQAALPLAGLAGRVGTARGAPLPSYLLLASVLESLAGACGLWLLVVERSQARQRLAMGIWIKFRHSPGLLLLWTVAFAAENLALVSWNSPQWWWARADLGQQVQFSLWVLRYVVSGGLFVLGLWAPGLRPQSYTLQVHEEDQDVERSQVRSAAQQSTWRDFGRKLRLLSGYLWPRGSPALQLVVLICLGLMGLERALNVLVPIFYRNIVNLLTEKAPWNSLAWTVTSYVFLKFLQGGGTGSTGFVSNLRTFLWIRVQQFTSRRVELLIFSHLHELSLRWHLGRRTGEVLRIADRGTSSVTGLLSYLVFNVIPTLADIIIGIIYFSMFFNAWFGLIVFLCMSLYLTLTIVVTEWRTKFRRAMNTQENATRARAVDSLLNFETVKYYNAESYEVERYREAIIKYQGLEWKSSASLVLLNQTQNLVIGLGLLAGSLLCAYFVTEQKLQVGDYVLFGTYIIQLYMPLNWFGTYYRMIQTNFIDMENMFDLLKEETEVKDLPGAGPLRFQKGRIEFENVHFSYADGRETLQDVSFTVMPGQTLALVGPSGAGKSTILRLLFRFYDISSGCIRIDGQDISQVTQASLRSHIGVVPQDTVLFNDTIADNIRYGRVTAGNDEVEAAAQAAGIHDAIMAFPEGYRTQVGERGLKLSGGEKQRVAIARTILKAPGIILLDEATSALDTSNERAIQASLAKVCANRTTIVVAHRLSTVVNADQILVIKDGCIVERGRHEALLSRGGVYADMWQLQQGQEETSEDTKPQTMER
A short description of test [16]: promoters of myeloid differentiation in arrested cells, primary screen, cell-based, GFP/MAC1 double positive, flow cytometry, validation set (AID 588685;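 active = differentiation response of at least 50%, scaled between solvent and reference control, from cells with both markers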;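 note: compound exposure lasts four days before antibody staining and flow analysis; 0% = DMSO wells and 100% = 5 µM fulvestrant positive control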). To be noted: ER-HoxA9 marrow cells, stronger effect = higher value, normalized: vehicle 0, fulvestrant 100.

Results filed as inconclusive are left out. The source made the active and inactive calls.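 Rule for the calls, unless noted: active = inhibition above 54%, about 3 SD of non-fluorescent compounds; inactive = the rest.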

Beta-2 adrenergic receptor (Homo sapiens), sequence (P07550 whole entry, looked up): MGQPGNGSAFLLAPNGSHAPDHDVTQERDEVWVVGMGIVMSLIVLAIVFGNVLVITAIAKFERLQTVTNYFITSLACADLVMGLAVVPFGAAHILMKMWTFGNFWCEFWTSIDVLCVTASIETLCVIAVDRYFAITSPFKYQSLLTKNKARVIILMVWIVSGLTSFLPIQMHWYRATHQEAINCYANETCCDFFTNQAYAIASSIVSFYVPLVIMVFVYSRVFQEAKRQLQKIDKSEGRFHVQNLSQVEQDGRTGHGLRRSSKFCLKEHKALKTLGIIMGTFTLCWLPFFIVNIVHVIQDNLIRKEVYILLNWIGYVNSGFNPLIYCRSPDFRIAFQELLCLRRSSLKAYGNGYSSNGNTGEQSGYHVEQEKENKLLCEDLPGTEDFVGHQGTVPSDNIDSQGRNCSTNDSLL
Beta-adrenergic receptor kinase 1 (Homo sapiens), sequence (P25098 whole entry, looked up): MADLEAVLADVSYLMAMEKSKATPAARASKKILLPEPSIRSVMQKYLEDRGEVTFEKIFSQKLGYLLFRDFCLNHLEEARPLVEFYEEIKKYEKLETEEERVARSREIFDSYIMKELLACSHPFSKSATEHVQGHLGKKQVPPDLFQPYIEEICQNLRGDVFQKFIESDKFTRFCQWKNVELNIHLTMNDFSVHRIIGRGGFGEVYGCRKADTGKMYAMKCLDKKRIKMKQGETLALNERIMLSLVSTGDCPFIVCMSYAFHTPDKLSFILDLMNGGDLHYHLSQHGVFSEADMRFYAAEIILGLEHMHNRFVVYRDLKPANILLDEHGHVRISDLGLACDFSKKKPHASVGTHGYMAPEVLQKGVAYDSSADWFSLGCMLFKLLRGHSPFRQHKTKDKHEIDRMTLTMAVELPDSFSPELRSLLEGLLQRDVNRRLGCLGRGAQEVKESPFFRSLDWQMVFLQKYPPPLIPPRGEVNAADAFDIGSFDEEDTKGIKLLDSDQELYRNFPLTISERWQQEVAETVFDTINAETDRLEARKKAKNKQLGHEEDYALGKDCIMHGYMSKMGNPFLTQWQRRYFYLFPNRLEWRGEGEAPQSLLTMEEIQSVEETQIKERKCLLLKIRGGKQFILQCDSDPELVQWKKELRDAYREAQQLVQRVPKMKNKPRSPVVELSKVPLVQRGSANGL
AP-2 complex subunit beta (Homo sapiens), sequence (P63010 whole entry, looked up, the tested form may be a part, one chain of several): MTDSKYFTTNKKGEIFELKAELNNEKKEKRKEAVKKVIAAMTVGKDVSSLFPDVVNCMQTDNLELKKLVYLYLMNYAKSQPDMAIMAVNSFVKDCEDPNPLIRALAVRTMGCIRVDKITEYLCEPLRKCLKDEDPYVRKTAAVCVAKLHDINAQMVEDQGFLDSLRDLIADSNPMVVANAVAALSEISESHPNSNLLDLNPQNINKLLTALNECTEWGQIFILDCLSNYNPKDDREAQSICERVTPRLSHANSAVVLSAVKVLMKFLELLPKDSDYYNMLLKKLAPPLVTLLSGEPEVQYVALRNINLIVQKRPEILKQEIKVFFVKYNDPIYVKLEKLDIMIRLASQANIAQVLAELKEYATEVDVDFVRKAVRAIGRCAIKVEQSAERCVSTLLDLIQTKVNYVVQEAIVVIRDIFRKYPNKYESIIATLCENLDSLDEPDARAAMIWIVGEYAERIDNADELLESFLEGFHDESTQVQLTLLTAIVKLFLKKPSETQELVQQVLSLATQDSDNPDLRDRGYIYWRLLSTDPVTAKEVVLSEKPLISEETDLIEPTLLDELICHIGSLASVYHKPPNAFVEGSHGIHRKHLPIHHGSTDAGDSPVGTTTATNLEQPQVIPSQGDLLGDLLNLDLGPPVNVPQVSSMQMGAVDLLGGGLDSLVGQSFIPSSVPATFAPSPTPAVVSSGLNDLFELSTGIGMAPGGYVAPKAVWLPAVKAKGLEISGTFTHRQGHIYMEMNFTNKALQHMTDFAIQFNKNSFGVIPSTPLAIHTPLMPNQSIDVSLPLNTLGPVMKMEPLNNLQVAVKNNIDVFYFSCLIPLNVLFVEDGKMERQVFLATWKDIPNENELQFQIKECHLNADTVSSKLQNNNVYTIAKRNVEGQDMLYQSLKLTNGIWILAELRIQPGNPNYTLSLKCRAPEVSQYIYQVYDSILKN

`Cc1nc(C2CC(=O)OC23CCCCC3)cs1` (stereo not given): the percent of DMSO control GFP in test [1] was 94.4% (inactive). The results for the GFP response vs DMSO in test [2] and in test [4] were 106% (inactive) and 116% (inactive), respectively. The percent response of DMSO control in [3] was 94.8% (inactive). Also, the GFP response, % of DMSO in test [5] is 94% (inactive). Besides, in test [6], the double positive events turned out to be 61.4%. Besides, the vesicle binding response in test [6] was 136% (inactive). The inhibition was -0.43% (inactive) in test [7], -1.27% (inactive) in test [11] and 7% (inactive) in test [15]. In addition, in test [8], the superoxide response (% of plate) was 104% (inactive). Also, the aptamer binding inhibition in [9] is 9% (inactive). The values for the response in test [10] and in test [12] were -0.69% (inactive) and 1.08% (inactive), respectively. The binding (% of control) in test [13] is 98.7% (inactive). Further, the efflux inhibition (fraction of control) in test [14] was -0.24 (inactive). Besides, in test [16], the differentiation response was -20% (inactive).

For the compound `CC(=O)OC1c2c(ccc3ccc(=O)oc23)OC(C)(C)C1OC(=O)CC(C)C` (stereo not given), the percent of DMSO control GFP in test [1] is 103% (inactive). The GFP response vs DMSO in test [2] is 99.3% (inactive); in [4], 98% (inactive). The percent response of DMSO control in test [3] is 104% (inactive). Also, in [5], the GFP response, % of DMSO is 94.2% (inactive). Further, the double positive events in [6] came out at 64.2%. Moreover, the vesicle binding response in test [6] is 1500% (inactive). Further, the inhibition in test [7] was 19.3% (inactive); in [11], 1.97% (inactive); in test [15], 15% (inactive). Besides, the superoxide response (% of plate) in test [8] was 90.3% (inactive). Also, the aptamer binding inhibition in [9] was 3% (inactive). Moreover, the response in [10] was -25.3% (inactive); in [12], -1.96% (inactive). Besides, the binding (% of control) in test [13] was 100% (inactive). The efflux inhibition (fraction of control) in test [14] is 0.24 (inactive). In test [16], the differentiation response is -3.67% (inactive).

Take `CC(C)OC(=O)C1C(=O)CC(C)(O)C(C(=O)OC(C)C)C1c1cccc(O)c1` (stereo not given): the percent of DMSO control GFP in test [1] is 105% (inactive). In addition, the GFP response vs DMSO was 99.7% (inactive) in [2] and 101% (inactive) in test [4]. Further, the percent response of DMSO control in test [3] is 105% (inactive). The GFP response, % of DMSO in [5] is 114% (inactive). In [6], this compound had a double positive events of 55.9%. In addition, the vesicle binding response in [6] was 278% (inactive). Also, the inhibition is -18.5% (inactive) in test [7], 29.4% (inactive) in [11] and -13% (inactive) in test [15]. The superoxide response (% of plate) in test [8] is 85.3% (inactive). In addition, the aptamer binding inhibition in test [9] is -5% (inactive). Further, the response in test [10] is 6.25% (inactive); in [12], -3.54% (inactive). The binding (% of control) in test [13] was 99.8% (inactive). Besides, the efflux inhibition (fraction of control) in test [14] was -0.22 (inactive). Also, the differentiation response in test [16] is -11.9% (inactive).

On to `COc1ccc(CN2CCC(=O)NC2=O)cc1`, for which the percent of DMSO control GFP in test [1] was 102% (inactive). Also, the GFP response vs DMSO in test [2] and in test [4] was 105% (inactive) throughout. In [3], the percent response of DMSO control was 97.7% (inactive). Further, the GFP response, % of DMSO in test [5] was 96.5% (inactive). Further, the double positive events in test [6] was determined as 59.9%. Besides, the vesicle binding response in [6] was 170% (inactive). Further, the inhibition in [7] is 3.67% (inactive); in [11], 33.2% (inactive); in test [15], 2% (inactive). The superoxide response (% of plate) in [8] was 101% (inactive). Besides, in test [9], the aptamer binding inhibition is -2% (inactive). The response in test [10] was -1.29% (inactive); in test [12], -0.38% (inactive). In addition, in [13], the binding (% of control) is 81.3% (inactive). Further, the efflux inhibition (fraction of control) in test [14] was 0.08 (inactive). Besides, the differentiation response in [16] was 116% (active).

As to `O=C(CCc1c[nH]c2ccccc12)NCc1ccco1`, the percent of DMSO control GFP in test [1] was 102% (inactive). In addition, the figures for the GFP response vs DMSO in [2] and in test [4] were 106% (inactive) and 109% (inactive), respectively. Moreover, the percent response of DMSO control in test [3] was 93.8% (inactive). Moreover, in test [5], the GFP response, % of DMSO was 106% (inactive). The compound further displayed a double positive events in test [6] of 63%. Moreover, the vesicle binding response in [6] was 201% (inactive). Further, the inhibition in test [7] was 3.99% (inactive); in test [11] it was 33.1% (inactive); in [15], 5% (inactive). Besides, the superoxide response (% of plate) in test [8] is 98.4% (inactive). Further, the aptamer binding inhibition in test [9] is -3% (inactive). Besides, the response is -21.7% (inactive) in [10] and 1.49% (inactive) in test [12]. Also, the binding (% of control) in test [13] is 103% (inactive). In addition, in [14], the efflux inhibition (fraction of control) is 0.04 (inactive). Besides, the differentiation response in test [16] was 0.92% (inactive).
